# Reference: PubChem BioAssay AID2401 (Southern Research Specialized Biocontainment Screening …, 2010)
# The whole screen tested about 2,200 compounds, of which about 530 (24%) were called active.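 How the source made its calls: active means inhibition above a set limit at one or more concentrations of the dose series; inactive means inhibition under that limit at every dose.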 A selection follows. Measured potencies and affinities stand elsewhere.
# Test: S. Typhimurium nonspecific reporter signal inhibition – Salmonella Typhimurium, GFP fluorescence, counter-screen for PhoP regulon inhibitor project, dose response (AID 2401);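 further: S. typhimurium with Mg-insensitive nmpC-GFP reporter grown at 10 µM Mg2+; drop in reporter fluorescence reflects general culture growth inhibition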
# Details: 4 h; series mostly up to 150 µM; inhibition: at the top concentration
row,SMILES,inhibition
1,Cc1c(Cl)cccc1NC(=O)CSc1ncnc2c1cnn2CCc1ccccc1,-13.4% (inactive)
2,Cc1cccc(NC(=S)NC(NC(=O)c2ccco2)C(Cl)(Cl)Cl)c1 (stereo unspecified),-26.1% (inactive)
3,CN(C)CCOC(=O)Cc1ccc(Cl)cc1,-18.6% (inactive)
4,O=C(CN1C(=O)c2ccccc2C1=O)N1CCN(c2ccccn2)CC1,-25.8% (inactive)
5,COC(=O)c1ccccc1Oc1cnc2ccccc2n1,-28.7% (inactive)
6,Brc1ccc(NC2=Nc3ccccc3CC2)cc1,-11.1% (inactive)
7,COc1ccc(N(CC(=O)Nc2ccccc2SC)S(C)(=O)=O)cc1OC,-12.1% (inactive)
8,Cc1ccccc1CS(=O)(=O)c1snnc1C,-13.8% (inactive)
9,CC(=O)Nc1ccc(NS(=O)(=O)c2ccc3c(c2)n(C)c(=O)n3C)cc1,-23.9% (inactive)
10,CCOc1ccc(-c2nnc(SCc3nnc(-c4ccccc4)o3)n2-c2ccccc2F)cc1,-8.6% (inactive)
11,COc1ccc(/C=C/C(=O)NCCc2nc3ccccc3[nH]2)cc1,26.3% (inactive)
12,CCOc1cc(/C=C2/NC(=O)N(CC(=O)Nc3cccc(C)c3)C2=O)ccc1OC,-25.9% (inactive)
13,O=C(c1cccnc1Nc1ccc2c(c1)CCC2)N1CCOCC1,-20.1% (inactive)
14,Cc1cc(C)cc(NC(=O)CSc2nc3c(c(=O)[nH]2)CN(Cc2ccc(F)cc2)CC3)c1,-6.71% (inactive)
15,O=C(c1cc2ncc(Br)cn2n1)N1CCOCC1,-18.7% (inactive)
16,O=[N+]([O-])c1ccccc1CNc1ccc(F)c(Cl)c1,-24% (inactive)
17,Nc1nnc(SCCOc2ccc(Br)cc2)s1,-20% (inactive)
18,O=S(=O)(NCc1ccccc1)c1cccc(S(=O)(=O)N2CCOCC2)c1,11% (inactive)
19,COc1ccc(Cl)cc1Nc1nc(-c2sc(NC(=O)c3ccco3)nc2C)cs1,20.6% (inactive)
20,O=C(/C=C/c1ccccc1)N1CCN(c2c(Cl)cccc2[N+](=O)[O-])CC1,-29.2% (inactive)
21,CCCCOC(=O)CCNc1n[nH]c(=O)[nH]c1=O,3.71% (inactive)
22,CN1CCN(S(=O)(=O)c2ccc(N)cc2)CC1,-16.2% (inactive)
23,O=C(NCc1ccccn1)Nc1cccc(Cl)c1,-24.5% (inactive)
24,Cn1c(N)c(C(=O)COC(=O)C2CCCCC2)c(=O)n(C)c1=O,-15.7% (inactive)
25,CC(C)CNC(=O)c1ccc(COc2ccc(Cl)cc2Cl)o1,-4.89% (inactive)
26,C#CCOc1ccc(Cl)cc1/C=N/O,13.5% (inactive)

row,SMILES,inhibition
1,CCCCN(C(=O)NC(=O)Nc1nc2ccc(OC)cc2s1)S(C)(=O)=O,14.3% (inactive)
2,Cc1ccc2nc(SCC(=O)c3c(C)[nH]c4ccccc34)[nH]c2c1,30.9% (inactive)
3,CN(CCO)Cc1csc2ccc(Br)cc12,-7.08% (inactive)
4,CCNC(=O)NC1(C(=O)Nc2ccc3c(c2)OCCO3)CCCCC1,-29.3% (inactive)
5,CC1=CC(C)(C)n2c(O)c(C3=NC(=S)NC3=O)c3cc(OC(=O)c4cccc5ccccc45)cc1c32,-11.6% (inactive)
6,CCOC(=O)C1CCCN(S(=O)(=O)c2ccc(Br)c(OC)c2)C1 (stereo unspecified),0.83% (inactive)
7,O=C(CCc1ccccc1)Nc1nc2ccc(S(=O)(=O)N3CCOCC3)cc2s1,25.6% (inactive)
8,O=C(c1ccc2nc(N3CCOCC3)sc2c1)N1CCC(Cc2ccccc2)CC1,-16.1% (inactive)
9,CN1CCN(S(=O)(=O)c2ccc(-c3ccccc3)cc2)CC1,-28.3% (inactive)
10,CCC1C2CN(C(C)=O)CC=C2C(C#N)=C(N)C1(C#N)C#N (stereo unspecified),3.63% (inactive)
11,Cc1cc(NCCN2CCOCC2)n2ncc(-c3ccccc3)c2n1,-15.6% (inactive)
12,CN(C)CCNc1nc(-c2ccccc2)nnc1C(F)(F)F,-3.73% (inactive)
13,Nc1c(-c2ccccc2Cl)cnn1-c1cccc([N+](=O)[O-])c1,-8.16% (inactive)
14,N#Cc1ccc(C(c2nnnn2CCc2ccccc2)N2CCCCCC2)cc1 (stereo unspecified),-1.07% (inactive)
15,NC(=O)c1ccccc1NC(=O)/C=C/C(=O)O,-8.68% (inactive)
16,O=C(Cc1cccs1)Nc1nc2c(s1)CCCC2,-24.8% (inactive)
17,COc1ccc([N+](=O)[O-])cc1N(CC(O)Cn1nnc2ccccc21)S(=O)(=O)c1ccc(C)cc1 (stereo unspecified),-42.2% (inactive)
18,O=C(O)/C=C/C(=O)Nc1cccc(C(F)(F)F)c1,-19.4% (inactive)
19,Cc1cccc(NC(=O)c2ccc(Cn3cc(C(F)(F)F)ccc3=O)cc2)c1,7.69% (inactive)
20,NS(=O)(=O)c1ccc(Nc2nc(-c3ccc(O)cc3)cs2)cc1,-18.4% (inactive)
21,COCc1cc(C)nc(N2CCc3ccccc32)c1C#N,-22.8% (inactive)
22,O=C(CSc1nnc(Cc2ccccc2)o1)NCCc1ccccc1,-24.4% (inactive)
23,CCn1c(=N)n(CC(O)c2ccccc2)c2ccccc21 (stereo unspecified),-16% (inactive)
24,Cc1ccccc1OCCCCCn1ccnc1,-17% (inactive)
25,COc1ccc(C(=O)NCCC2=CCCCC2)cc1OC,5.91% (inactive)
26,C1=C(CCNc2ncnc3c2[nH]c2ccccc23)CCCC1,26.4% (inactive)

row,SMILES,inhibition
1,Cc1nc2ccccc2c(=O)n1/N=C/c1ccc(N(C)C)cc1,-15.2% (inactive)
2,COc1cccc(Nc2nc(-c3sc(NC(=O)c4ccco4)nc3C)cs2)c1,25.7% (inactive)
3,O=C(NCCNS(=O)(=O)c1cccc(C(F)(F)F)c1)c1cc(OCC(F)(F)F)ccc1OCC(F)(F)F,-2.55% (inactive)
4,CCOC(=O)C1CCCN(C(=O)Cc2ccc(Cl)cc2)C1 (stereo unspecified),-20.2% (inactive)
5,NC(=NCc1ccc2c(c1)OCO2)NC(=O)c1ccccc1,36.3% (inactive)
6,COc1ccc(-c2nc3ncccc3n2O)cc1,-18.4% (inactive)
7,O=C(CSc1nccc(=O)[nH]1)N1c2ccccc2CCc2ccccc21,1.74% (inactive)
8,O=C(CSC1CC(=O)N(CCc2ccccc2)C1=O)Nc1cccc(Cl)c1 (stereo unspecified),9.92% (inactive)
9,COc1ccc(NC2=NC3(CCCCC3)N=C(N)N2)cc1,-8.53% (inactive)
10,CC(C)c1ccc(NC(=O)Nc2cc3sccc3n2C)cc1,22.1% (inactive)
11,CCOC(=O)C1CCCN(C(=O)c2sc3nc(C)nc(N4CCOCC4)c3c2C)C1 (stereo unspecified),-24.6% (inactive)
12,CCn1c(Cc2ccccc2)nnc1SCC(=O)Nc1nc(C)c(C)s1,-12.1% (inactive)
13,OC1(c2cccc(C(F)(F)F)c2)CCN(c2ncnc3c2[nH]c2ccccc23)CC1,15.2% (inactive)
14,Cc1ccc(Oc2nnc(-c3ccccc3)c3ccccc23)cc1,3.31% (inactive)
15,O=C(CN1CCCc2ccccc21)N/N=C/c1c(O)ccc2ccccc12,38.1% (inactive)
16,NC(=O)c1oc2ccccc2c1NC(=O)CN1CCCCC1,-2.53% (inactive)
17,Nc1ccc(S(=O)(=O)Nc2ccc(Cl)nn2)cc1,15.9% (inactive)
18,O=C(Nc1cccc(-c2cn3cccnc3n2)c1)c1ccco1,-21.2% (inactive)
19,CCOCCCNC(=S)Nc1cc(C)cc(C)c1,-3.38% (inactive)
20,O=C(CCNS(=O)(=O)c1cccc2nsnc12)Nc1ccc2c(c1)OCCO2,-13.2% (inactive)
21,O=c1[nH]c(CN2CCCCC2)nc2ccccc12,-18.8% (inactive)
22,Cc1cc(C(C)c2ccccc2)c(O)c(CN2CCOCC2)c1C (stereo unspecified),16.5% (inactive)
23,c1cncc(-c2nc(N3CCOCC3)c3ccccc3n2)c1,-13.2% (inactive)
24,c1ccc(COc2cccc(CN3CCN(c4ccccn4)CC3)c2)cc1,-21.9% (inactive)
